# Data: PubChem BioAssay (NCI)
# This is part of a sample that, as a whole, favours compounds with a hit. Of some 79,000 tested, about 15% had one in any assay. Values without a mark were called inactive. Activity calls are given as the source filed them. Rule as the data show it: active = growth inhibition above about 70%; inactive = the rest.
# Experiments:
# [1] = NCI Yeast Anticancer Drug Screen. Data for the rad52 strain (AID 147);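 also: 0% = growth of vehicle-treated control cultures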; details: S. cerevisiae rad52 mutant growth inhibition, active compounds read high
# How it was run: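 The repair-mutant yeast strain was incubated with compounds, then growth was read and inhibition derived relative to vehicle.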
# [2] = NCI Yeast Anticancer Drug Screen. Data for the wt1 strain (AID 149);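 also: 0% = growth of vehicle-treated wt1 cultures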; details: S. cerevisiae wt1 strain (SPY 50644) growth inhibition, active compounds read high
# How it was run: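 The wt1 strain was treated with compounds, and growth was compared with vehicle-treated cultures to give inhibition.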
# [3] = NCI Yeast Anticancer Drug Screen. Data for the rad50EPP+ strain (AID 151);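 also: 0% = growth of vehicle-treated control cultures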; details: S. cerevisiae rad50 mutant strain, active compounds read high
# How it was run: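 Vehicle-normalised growth inhibition; rad50EPP+ yeast strain, altered in DNA damage repair, compound-treated.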
# [4] = NCI Yeast Anticancer Drug Screen. Data for the mgt1 strain (AID 153); details: S. cerevisiae mgt1 mutant growth inhibition, active compounds read high
# How it was run: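 Vehicle-normalized growth inhibition is determined in mgt1 yeast, a strain selected for a defined alteration in DNA repair or cell cycle control.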
# [5] = NCI Yeast Anticancer Drug Screen. Data for the rad50 strain (AID 155);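 also: 0% = growth of vehicle-only cultures of the same strain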; details: S. cerevisiae rad50 strain growth inhibition, active compounds read high
# How it was run: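 Cells are treated with compound, grown, and their growth is then scored against vehicle-only cultures of the same repair-deficient yeast strain.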
# [6] = NCI Yeast Anticancer Drug Screen. Data for the mec2-1 strain (AID 157); details: S. cerevisiae mec2-1 strain, active compounds read high
# How it was run: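 Mutant yeast (mec2-1) grown with compound; growth inhibition relative to vehicle control reported.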
# [7] = NCI Yeast Anticancer Drug Screen. Data for the rad14 strain (AID 159);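 also: 0% = growth of vehicle-treated control cultures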; details: S. cerevisiae rad14 strain growth inhibition, active compounds read high
# How it was run: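 Readout: yeast growth inhibition, referenced to vehicle-only cultures. Strain bears a defined alteration in DNA damage repair.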
# [8] = NCI Yeast Anticancer Drug Screen. Data for the sgs1 mgt1 strain (AID 161);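 also: 0% = growth of cultures given vehicle only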; details: S. cerevisiae sgs1 mgt1 strain, active compounds read high
# How it was run: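 This yeast growth screen uses a strain with defined DNA-repair lesions; compound-treated growth is compared with vehicle-treated growth.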
# [9] = NCI Yeast Anticancer Drug Screen. Data for the CLN2oe strain (AID 163);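 also: 0% = growth of vehicle-only control cultures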; details: S. cerevisiae CLN2oe strain, active compounds read high
# How it was run: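 Compounds are applied to yeast harbouring a defined cell-cycle control change; reduced growth compared with vehicle-treated controls gives the value.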
# [10] = NCI Yeast Anticancer Drug Screen. Data for the cln2 rad14 strain (AID 165);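 also: 0% = growth equal to vehicle treated cultures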; details: S. cerevisiae cln2 rad14 strain, active compounds read high
# How it was run: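 Readout is yeast growth inhibition versus vehicle-treated controls, using a strain with cln2 and rad14 alterations exposed to compound.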
# [11] = NCI Yeast Anticancer Drug Screen. Data for the bub3 strain (AID 167); details: S. cerevisiae bub3 mutant strain, active compounds read high
# How it was run: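 Part of a panel of yeast mutants defective in DNA damage repair or cell cycle regulation. Each strain is grown with compound, and inhibition is calculated relative to solvent-treated cultures.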
# [12] = NCI Yeast Anticancer Drug Screen. Data for the wt2 strain (AID 169);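 also: 0% = growth of vehicle-treated yeast cultures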; details: S. cerevisiae wt2 strain growth inhibition, active compounds read high
# How it was run: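 Against vehicle-treated controls, the growth of yeast exposed to each compound was compared, and the inhibition was recorded.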
# [13] = NCI Yeast Anticancer Drug Screen. Data for the mlh1 strain (AID 171);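 also: 0% = growth of vehicle-treated control cultures of the same strain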; details: S. cerevisiae mlh1 strain growth inhibition, active compounds read high
# How it was run: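 Measured: yeast growth. Reference: vehicle-treated controls. Organism: strain with a defined alteration affecting DNA damage repair or cell cycle control, treated with compound.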
# [14] = NCI Yeast Anticancer Drug Screen. Data for the sgs1 strain (AID 173);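 also: 0% = growth of vehicle-only control cultures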; details: S. cerevisiae sgs1 mutant, active compounds read high
# How it was run: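 Each compound was added to cultures of the altered yeast strain. Growth was recorded, and inhibition was derived by comparison with vehicle controls.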
# [15] = NCI Yeast Anticancer Drug Screen. Data for the mlh1 rad18 strain (AID 175); details: S. cerevisiae mlh1 rad18 strain growth inhibition, active compounds read high
# How it was run: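 Genetically defined yeast (DNA repair-deficient) exposed to compounds; growth inhibition determined relative to vehicle.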
# [16] = NCI Yeast Anticancer Drug Screen. Data for the rad18 strain (AID 177); details: S. cerevisiae rad18 mutant growth inhibition, active compounds read high
# How it was run: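 Vehicle-treated cultures served as the baseline for scoring compound-induced growth inhibition in DNA-repair-mutant yeast.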
# [17] = at 5.0 µM (retest, dose inferred, filed as 0.5)
# [18] = at 50.0 µM (retest, dose inferred, filed as 5.0)
structure (smiles),measurement,setting,value
OCC(O)C(O)CO (stereo unspecified) (tested in a mixture with another compound),growth inhibition,[1]; at 1.2 µM,-2%
same,growth inhibition,[1]; at 3.7 µM,-3%
same,growth inhibition,[1]; at 11.0 µM,-1%
same,growth inhibition,[1]; at 33.0 µM,-4%
same,growth inhibition,[1]; at 100.0 µM,8%
same,growth inhibition,[2]; at 1.2 µM,-4%
same,growth inhibition,[2]; at 3.7 µM,-4%
same,growth inhibition,[2]; at 11.0 µM,-5%
same,growth inhibition,[2]; at 33.0 µM,-2%
same,growth inhibition,[2]; at 100.0 µM,0%
same,growth inhibition,[3]; at 1.2 µM,1%
same,growth inhibition,[3]; at 3.7 µM,2%
same,growth inhibition,[3]; at 11.0 µM,6%
same,growth inhibition,[3]; at 33.0 µM,9%
same,growth inhibition,[3]; at 100.0 µM,10%
same,growth inhibition,[4]; at 1.2 µM,0%
same,growth inhibition,[4]; at 3.7 µM,-2%
same,growth inhibition,[4]; at 11.0 µM,-1%
same,growth inhibition,[4]; at 33.0 µM,5%
same,growth inhibition,[4]; at 100.0 µM,0%
same,growth inhibition,[5]; at 1.2 µM,-8%
same,growth inhibition,[5]; at 3.7 µM,-17%
same,growth inhibition,[5]; [17],-130%
same,growth inhibition,[5]; at 11.0 µM,-3%
same,growth inhibition,[5]; at 33.0 µM,16%
same,growth inhibition,[5]; [18],82% (active)
same,growth inhibition,[5]; at 50.0 µM,15.4%
same,growth inhibition,[5]; at 100.0 µM,-1%
same,growth inhibition,[6]; at 1.2 µM,-1%
same,growth inhibition,[6]; at 3.7 µM,0%
same,growth inhibition,[6]; [17],-47%
same,growth inhibition,[6]; at 11.0 µM,-6%
same,growth inhibition,[6]; at 33.0 µM,0%
same,growth inhibition,[6]; [18],-1%
same,growth inhibition,[6]; at 50.0 µM,32.4%
same,growth inhibition,[6]; at 100.0 µM,3%
same,growth inhibition,[7]; at 1.2 µM,-1%
same,growth inhibition,[7]; at 3.7 µM,-5%
same,growth inhibition,[7]; at 11.0 µM,-4%
same,growth inhibition,[7]; at 33.0 µM,-3%
same,growth inhibition,[7]; at 100.0 µM,-1%
same,growth inhibition,[8]; [17],-57%
same,growth inhibition,[8]; [18],39%
same,growth inhibition,[8]; at 50.0 µM,-2.1%
same,growth inhibition,[9]; at 1.2 µM,2%
same,growth inhibition,[9]; at 3.7 µM,-1%
same,growth inhibition,[9]; at 11.0 µM,0%
same,growth inhibition,[9]; at 33.0 µM,0%
same,growth inhibition,[9]; at 100.0 µM,1%
same,growth inhibition,[10]; [17],-60%
same,growth inhibition,[10]; [18],-30%
same,growth inhibition,[10]; at 50.0 µM,-44.6%
same,growth inhibition,[11]; at 1.2 µM,-1%
same,growth inhibition,[11]; at 3.7 µM,-4%
same,growth inhibition,[11]; [17],-64%
same,growth inhibition,[11]; at 11.0 µM,-3%
same,growth inhibition,[11]; at 33.0 µM,-2%
same,growth inhibition,[11]; [18],25%
same,growth inhibition,[11]; at 50.0 µM,12.3%
same,growth inhibition,[11]; at 100.0 µM,3%
same,growth inhibition,[12]; at 1.2 µM,-2%
same,growth inhibition,[12]; at 3.7 µM,1%
same,growth inhibition,[12]; at 11.0 µM,0%
same,growth inhibition,[12]; at 33.0 µM,-2%
same,growth inhibition,[12]; at 100.0 µM,0%
same,growth inhibition,[13]; at 1.2 µM,8%
same,growth inhibition,[13]; at 3.7 µM,-1%
same,growth inhibition,[13]; at 11.0 µM,-5%
same,growth inhibition,[13]; at 33.0 µM,-5%
same,growth inhibition,[13]; at 100.0 µM,-3%
same,growth inhibition,[14]; at 1.2 µM,-1%
same,growth inhibition,[14]; at 3.7 µM,1%
same,growth inhibition,[14]; at 11.0 µM,2%
same,growth inhibition,[14]; at 33.0 µM,2%
same,growth inhibition,[14]; at 100.0 µM,-2%
same,growth inhibition,[15]; [17],-110%
same,growth inhibition,[15]; [18],29%
same,growth inhibition,[15]; at 50.0 µM,-9.65%
same,growth inhibition,[16]; at 1.2 µM,-4%
same,growth inhibition,[16]; at 3.7 µM,-3%
same,growth inhibition,[16]; at 11.0 µM,-2%
same,growth inhibition,[16]; at 33.0 µM,-2%
same,growth inhibition,[16]; at 100.0 µM,1%
Nc1nc(-c2ccccc2)c(-c2ccccc2)[se]1,growth inhibition,[1]; at 1.2 µM,3%
same,growth inhibition,[1]; at 3.7 µM,3%
same,growth inhibition,[1]; at 11.0 µM,0%
same,growth inhibition,[1]; at 33.0 µM,12%
same,growth inhibition,[1]; at 100.0 µM,28%
same,growth inhibition,[2]; at 1.2 µM,-2%
same,growth inhibition,[2]; at 3.7 µM,-1%
same,growth inhibition,[2]; at 11.0 µM,-1%
same,growth inhibition,[2]; at 33.0 µM,-2%
same,growth inhibition,[2]; at 100.0 µM,3%
same,growth inhibition,[3]; at 1.2 µM,-1%
same,growth inhibition,[3]; at 3.7 µM,7%
same,growth inhibition,[3]; at 11.0 µM,9%
same,growth inhibition,[3]; at 33.0 µM,18%
same,growth inhibition,[3]; at 100.0 µM,25%
same,growth inhibition,[4]; at 1.2 µM,-3%
same,growth inhibition,[4]; at 3.7 µM,1%
same,growth inhibition,[4]; at 11.0 µM,0%
same,growth inhibition,[4]; at 33.0 µM,2%
same,growth inhibition,[4]; at 100.0 µM,12%
same,growth inhibition,[5]; at 1.2 µM,7%
same,growth inhibition,[5]; at 3.7 µM,4%
same,growth inhibition,[5]; [17],7%
same,growth inhibition,[5]; at 11.0 µM,5%
same,growth inhibition,[5]; at 33.0 µM,16%
same,growth inhibition,[5]; [18],10%
same,growth inhibition,[5]; at 50.0 µM,51.1%
same,growth inhibition,[5]; at 100.0 µM,32%
same,growth inhibition,[6]; at 1.2 µM,-1%
same,growth inhibition,[6]; at 3.7 µM,1%
same,growth inhibition,[6]; [17],11%
same,growth inhibition,[6]; at 11.0 µM,0%
same,growth inhibition,[6]; at 33.0 µM,3%
same,growth inhibition,[6]; [18],10%
same,growth inhibition,[6]; at 50.0 µM,22.9%
same,growth inhibition,[6]; at 100.0 µM,7%
same,growth inhibition,[7]; at 1.2 µM,5%
same,growth inhibition,[7]; at 3.7 µM,3%
same,growth inhibition,[7]; at 11.0 µM,4%
same,growth inhibition,[7]; at 33.0 µM,13%
same,growth inhibition,[7]; at 100.0 µM,28%
same,growth inhibition,[8]; [17],10%
same,growth inhibition,[8]; [18],23%
same,growth inhibition,[8]; at 50.0 µM,86.2% (active)
same,growth inhibition,[9]; at 1.2 µM,3%
same,growth inhibition,[9]; at 3.7 µM,-1%
same,growth inhibition,[9]; at 11.0 µM,3%
same,growth inhibition,[9]; at 33.0 µM,8%
same,growth inhibition,[9]; at 100.0 µM,15%
same,growth inhibition,[10]; [17],11%
same,growth inhibition,[10]; [18],2%
same,growth inhibition,[10]; at 50.0 µM,-11.8%
same,growth inhibition,[11]; at 1.2 µM,-2%
same,growth inhibition,[11]; at 3.7 µM,-2%
same,growth inhibition,[11]; [17],3%
same,growth inhibition,[11]; at 11.0 µM,-3%
same,growth inhibition,[11]; at 33.0 µM,3%
same,growth inhibition,[11]; [18],1%
same,growth inhibition,[11]; at 50.0 µM,41.3%
same,growth inhibition,[11]; at 100.0 µM,5%
same,growth inhibition,[12]; at 1.2 µM,-10%
same,growth inhibition,[12]; at 3.7 µM,-9%
same,growth inhibition,[12]; at 11.0 µM,-14%
same,growth inhibition,[12]; at 33.0 µM,-9%
same,growth inhibition,[12]; at 100.0 µM,-10%
same,growth inhibition,[13]; at 1.2 µM,0%
same,growth inhibition,[13]; at 3.7 µM,2%
same,growth inhibition,[13]; at 11.0 µM,0%
same,growth inhibition,[13]; at 33.0 µM,6%
same,growth inhibition,[13]; at 100.0 µM,17%
same,growth inhibition,[14]; at 1.2 µM,-18%
same,growth inhibition,[14]; at 3.7 µM,7%
same,growth inhibition,[14]; at 11.0 µM,11%
same,growth inhibition,[14]; at 33.0 µM,6%
same,growth inhibition,[14]; at 100.0 µM,32%
same,growth inhibition,[15]; [17],6%
same,growth inhibition,[15]; [18],10%
same,growth inhibition,[15]; at 50.0 µM,62.5%
same,growth inhibition,[16]; at 1.2 µM,5%
same,growth inhibition,[16]; at 3.7 µM,8%
same,growth inhibition,[16]; at 11.0 µM,6%
same,growth inhibition,[16]; at 33.0 µM,15%
same,growth inhibition,[16]; at 100.0 µM,51%
